Results as given in PubChem BioAssay AID1159580 (chemical genetic matrix, 2015).
Hit rate of the full screen: of about 5,500 compounds, about 2,000 (36%) were called active. Inconclusive results (about 18%) are left out. No stated cut-off is given here; in the data, active means normalized growth mostly below about 0.91 (no sharp cut-off); inconclusive means no clear call, values can overlap the other calls; inactive means mostly above about 0.92. The list shows a part of the results.

Test: chemical genetic growth profiling, strain panel (AID 1159580);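 further: tested at 20 µM; growth read once vehicle control cultures reached saturation at 30 °C; 1 = growth at the plate median or of vehicle wells; lower values mean less growth of the strain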
Conditions: growth OD
[1] = S. cerevisiae deletion strains, locus YAL013W, strain DEP1, active compounds read low
[2] = S. cerevisiae deletion strains, locus YDR150W, strain NUM1, active compounds read low
[3] = S. cerevisiae deletion strains, locus YGR229C, strain SMI1, active compounds read low
[4] = S. cerevisiae deletion strains, locus YNL153C, strain GIM3, active compounds read low
[5] = S. cerevisiae deletion strains, locus YNL322C, strain KRE1, active compounds read low
[6] = S. cerevisiae deletion strains, locus YBR229C, strain ROT2, active compounds read low
[7] = S. cerevisiae deletion strains, locus YDL101C, strain DUN1, active compounds read low
[8] = S. cerevisiae deletion strains, locus YDL134C, strain PPH21, active compounds read low
[9] = S. cerevisiae deletion strains, locus YEL061C, strain CIN8, active compounds read low
[10] = S. cerevisiae deletion strains, locus YGR078C, strain PAC10, active compounds read low
[11] = S. cerevisiae deletion strains, locus YHR030C, strain SLT2, active compounds read low
[12] = S. cerevisiae deletion strains, locus YHR087W, strain rtc3, active compounds read low
[13] = S. cerevisiae deletion strains, locus YJR043C, strain POL32, active compounds read low
[14] = S. cerevisiae deletion strains, locus YJR075W, strain HOC1, active compounds read low
[15] = S. cerevisiae deletion strains, locus YLR039C, strain RIC1, active compounds read low
[16] = S. cerevisiae deletion strains, locus YLR058C, strain SHM2 (second series), active compounds read low
[17] = S. cerevisiae deletion strains, locus YLR085C, strain ARP6, active compounds read low
[18] = S. cerevisiae deletion strains, locus YLR262C, strain YPT6, active compounds read low
[19] = S. cerevisiae deletion strains, locus YML094W, strain GIM5, active compounds read low
[20] = S. cerevisiae deletion strains, locus YMR219W, strain ESC1, active compounds read low
[21] = S. cerevisiae deletion strains, locus YMR263W, strain SAP30, active compounds read low
[22] = S. cerevisiae deletion strains, locus YNL298W, strain CLA4 (second series), active compounds read low
[23] = S. cerevisiae deletion strains, locus YNR030W, strain Alg12, active compounds read low
[24] = S. cerevisiae deletion strains, locus YPL055C, strain LGE1, active compounds read low
[25] = S. cerevisiae deletion strains, locus YPL241C, strain CIN2, active compounds read low
[26] = S. cerevisiae deletion strains, locus YPR135W, strain CTF4, active compounds read low
[27] = S. cerevisiae strains, strain wild type, active compounds read low
[28] = S. cerevisiae deletion strains, locus YOL006C, strain TOP1, active compounds read low

Measured: normalized growth

CCS(=O)(=O)Nc1cccc(C(=C2CCCCC2)c2cnc[nH]2)c1
inactive: [1] 0.982 | S. cerevisiae deletion strains, locus YAL040C, strain CLN3, active compounds read low 1 | [2] 1.02 | S. cerevisiae deletion strains, locus YDR363W, strain ESC2, active compounds read low 0.974 | S. cerevisiae deletion strains, locus YER002W, strain NOP16, active compounds read low 1.04 | [3] 1 | [4] 1.03 | S. cerevisiae deletion strains, locus YNL175C, strain NOP13, active compounds read low 1 | S. cerevisiae deletion strains, locus YNL197C, strain WHI3, active compounds read low 1 | S. cerevisiae deletion strains, locus YNL224C, strain SQS1, active compounds read low 1.01 | [5] 0.994 | S. cerevisiae deletion strains, locus YOR083W, strain WHI5 (second series), active compounds read low 1.02

O=c1c2cc(NS(=O)(=O)c3ccc(Cl)cc3)ccc2oc2ncccc12
inactive: [1] 0.979 | [6] 1.02 | [7] 0.988 | [8] 1 | [2] 0.961 | [9] 1.04 | [10] 0.979 | [11] 0.998 | [12] 1.06 | [13] 0.976 | [14] 1.03 | [15] 1.03 | [16] 1.02 | [17] 1.04 | [18] 1.07 | [19] 1.08 | [20] 1.02 | [21] 0.991 | [4] 0.993 | [22] 0.997 | [5] 0.994 | [23] 1.02 | [24] 1.04 | [25] 1.01 | [26] 0.984

Cn1nccc1NS(=O)(=O)c1cccc(Cl)c1
inactive: [1] 1.01 | [6] 1.01 | S. cerevisiae deletion strains, locus YCL061C, strain MRC1, active compounds read low 1.02 | [7] 1 | [8] 0.969 | [2] 1.04 | [9] 1.01 | [10] 1.02 | [11] 1.07 | [12] 1.01 | [13] 1.03 | [14] 1.02 | [15] 0.98 | [16] 1.04 | [17] 0.984 | [18] 1.07 | [19] 0.972 | [20] 0.998 | [21] 1.03 | S. cerevisiae deletion strains, locus YMR307W, strain GAS1, active compounds read low 0.957 | [4] 1.01 | [22] 1.03 | [5] 1 | [23] 0.995 | [24] 1 | [25] 0.975 | [26] 1.08 | [27] 1.01

Cc1ccc(S(=O)(=O)Nc2ccc(C)c([N+](=O)[O-])c2)cc1
inactive: [1] 0.995 | [6] 0.988 | [7] 0.95 | [8] 0.994 | [2] 0.958 | [9] 1.03 | [10] 0.986 | [3] 1 | [11] 0.989 | [12] 1.02 | S. cerevisiae deletion strains, locus YJL187C, strain SWE1, active compounds read low 1.01 | [13] 0.976 | [14] 0.971 | S. cerevisiae deletion strains, locus YKL190W, strain CNB1, active compounds read low 0.988 | [15] 1.02 | [16] 1 | [17] 0.991 | [18] 1.01 | [19] 1.01 | [20] 0.993 | [21] 0.999 | [4] 0.979 | [22] 0.963 | [5] 0.983 | [23] 0.961 | [28] 1.02 | [24] 1.01 | [25] 0.952 | [26] 0.898 | [27] 0.981

Cc1cc(NS(=O)(=O)c2ccc(NS(=O)(=O)c3cc(C)c(Cl)cc3C)cc2)no1
inactive: [1] 0.991 | [6] 0.994 | [7] 1 | [8] 0.968 | [2] 1.07 | [9] 0.984 | [10] 1.01 | [11] 1.08 | [12] 0.982 | [13] 1.04 | [14] 1.01 | [15] 1 | [16] 0.979 | [17] 0.947 | [18] 1.09 | [19] 0.971 | [20] 0.99 | [21] 1.02 | S. cerevisiae deletion strains, locus YNL128W, strain TEP1, active compounds read low 0.981 | [4] 1.01 | [22] 0.979 | [5] 0.99 | [23] 1.01 | [28] 0.985 | [24] 1.04 | [25] 0.985 | [26] 1.09 | [27] 0.974

O=S(=O)(Nc1ccc(Oc2ccc(OC(F)(F)F)cc2)cc1)c1cccc(Cl)c1
inactive: S. cerevisiae deletion strains, locus YAR019C, strain CDC15, active compounds read low 0.982 | S. cerevisiae deletion strains, locus YBL105C, strain PKC1, active compounds read low 0.973 | S. cerevisiae deletion strains, locus YBR135W, strain CKS1, active compounds read low 0.978 | S. cerevisiae deletion strains, locus YBR136W, strain MEC1, active compounds read low 0.982 | S. cerevisiae deletion strains, locus YBR160W, strain CDC28, active compounds read low 0.981 | S. cerevisiae deletion strains, locus YDL017W, strain CDC7, active compounds read low 0.982 | S. cerevisiae deletion strains, locus YDL028C, strain MPS1, active compounds read low 0.982 | [7] 0.991 | S. cerevisiae deletion strains, locus YDL108W, strain KIN28, active compounds read low 0.976 | S. cerevisiae deletion strains, locus YDL132W, strain cdc53, active compounds read low 0.988 | S. cerevisiae deletion strains, locus YDL214C, strain PRR2, active compounds read low 0.932 | S. cerevisiae deletion strains, locus YDR052C, strain DBF4, active compounds read low 0.98 | S. cerevisiae deletion strains, locus YDR054C, strain cdc34, active compounds read low 0.988 | S. cerevisiae deletion strains, locus YDR226W, strain ADK1, active compounds read low 0.984 | S. cerevisiae deletion strains, locus YDR477W, strain SNF1, active compounds read low 0.964 | S. cerevisiae deletion strains, locus YER123W, strain YCK3, active compounds read low 0.933 | S. cerevisiae deletion strains, locus YER133W, strain GLC7, active compounds read low 0.933 | S. cerevisiae deletion strains, locus YFL009W, strain cdc4, active compounds read low 0.979 | S. cerevisiae deletion strains, locus YFL029C, strain CAK1, active compounds read low 0.985 | S. cerevisiae deletion strains, locus YFR003C, strain YPI1, active compounds read low 0.977 | S. cerevisiae deletion strains, locus YFR019W, strain FAB1, active compounds read low 0.891 | S. cerevisiae deletion strains, locus YFR028C, strain CDC14, active compounds read low 0.985 | S. cerevisiae deletion strains, locus YGR040W, strain KSS1, active compounds read low 0.949 | S. cerevisiae deletion strains, locus YGR052W, strain FMP48, active compounds read low 0.958 | S. cerevisiae deletion strains, locus YGR092W, strain DBF2, active compounds read low 0.937 | S. cerevisiae deletion strains, locus YHR079C, strain IRE1, active compounds read low 0.837 | S. cerevisiae deletion strains, locus YHR082C, strain KSP1, active compounds read low 0.978 | S. cerevisiae deletion strains, locus YHR205W, strain SCH9, active compounds read low 0.955 | S. cerevisiae deletion strains, locus YIL147C, strain SLN1, active compounds read low 0.982 | S. cerevisiae deletion strains, locus YJL095W, strain BCK1, active compounds read low 0.948 | S. cerevisiae deletion strains, locus YJL128C, strain PBS2, active compounds read low 0.936 | S. cerevisiae deletion strains, locus YJL157C, strain FAR1, active compounds read low 0.946 | S. cerevisiae deletion strains, locus YJR016C, strain ILV3, active compounds read low 0.991 | S. cerevisiae deletion strains, locus YJR066W, strain TOR1 (second series), active compounds read low 0.92 | S. cerevisiae deletion strains, locus YJR066W, strain TOR1, active compounds read low 0.975 | S. cerevisiae deletion strains, locus YKL048C, strain ELM1, active compounds read low 0.945 | S. cerevisiae deletion strains, locus YKL067W, strain YNK1, active compounds read low 0.934 | S. cerevisiae deletion strains, locus YKL101W, strain HSL1, active compounds read low 0.916 | S. cerevisiae deletion strains, locus YKL193C, strain SDS22, active compounds read low 0.984 | S. cerevisiae deletion strains, locus YKL203C, strain TOR2, active compounds read low 0.995 | S. cerevisiae deletion strains, locus YLR133W, strain CKI1, active compounds read low 0.941 | S. cerevisiae deletion strains, locus YLR403W, strain SFP1, active compounds read low 0.954 | S. cerevisiae deletion strains, locus YML070W, strain DAK1, active compounds read low 0.923 | S. cerevisiae deletion strains, locus YMR001C, strain CDC5, active compounds read low 0.984 | S. cerevisiae deletion strains, locus YMR205C, strain PFK2 (second series), active compounds read low 0.954 | S. cerevisiae deletion strains, locus YMR277W, strain FCP1, active compounds read low 0.983 | S. cerevisiae deletion strains, locus YNL006W, strain LST8, active compounds read low 0.98 | S. cerevisiae deletion strains, locus YNL020C, strain ARK1, active compounds read low 0.919 | S. cerevisiae deletion strains, locus YNL161W, strain CBK1, active compounds read low 0.977 | S. cerevisiae deletion strains, locus YNL183C, strain NPR1, active compounds read low 0.991 | S. cerevisiae deletion strains, locus YNL207W, strain RIO2, active compounds read low 0.989 | S. cerevisiae deletion strains, locus YNL222W, strain SSU72, active compounds read low 0.979 | S. cerevisiae deletion strains, locus YNL307C, strain MCK1 (second series), active compounds read low 0.897 | S. cerevisiae deletion strains, locus YOL078W, strain AVO1, active compounds read low 0.991 | S. cerevisiae deletion strains, locus YOL136C, strain PFK27, active compounds read low 0.92 | S. cerevisiae deletion strains, locus YOR061W, strain CKA2, active compounds read low 0.917 | S. cerevisiae deletion strains, locus YOR119C, strain RIO1, active compounds read low 1.03 | S. cerevisiae deletion strains, locus YOR231W, strain MKK1, active compounds read low 0.887 | S. cerevisiae deletion strains, locus YOR329C, strain SCD5, active compounds read low 0.974 | S. cerevisiae deletion strains, locus YPL031C, strain PHO85, active compounds read low 0.95 | S. cerevisiae deletion strains, locus YPL153C, strain RAD53, active compounds read low 0.982 | S. cerevisiae deletion strains, locus YPL204W, strain HRR25, active compounds read low 0.941 | S. cerevisiae deletion strains, locus YPL209C, strain IPL1, active compounds read low 0.977 | S. cerevisiae deletion strains, locus YPR025C, strain CCL1, active compounds read low 0.977 | S. cerevisiae deletion strains, locus YPR106W, strain ISR1, active compounds read low 0.988 | S. cerevisiae deletion strains, locus YPR111W, strain DBF20, active compounds read low 0.969 | S. cerevisiae deletion strains, strain NNK1, active compounds read low 0.989 | S. cerevisiae deletion strains, strain TSCII, active compounds read low 0.983
active: [11] 0.562 | S. cerevisiae deletion strains, locus YLR113W, strain HOG1, active compounds read low 0.695 | S. cerevisiae deletion strains, locus YPL256C, strain CLN2, active compounds read low 0.75
